Results filed as inconclusive are left out. Active and inactive are the calls of the source. The calls were made as follows, unless noted: active = hit-call score of the fitted dose curve at least 0.9, where 1 is the maximum; inactive = score below 0.9.
Experiments:
[1] = read-out: Human Leukocyte Antigen - DR isotype (HLADR), HLA-DRA (gene 3122); assay: BSK_3C_HLADR: BioMAP Diversity Plus: 3C Assay for Human Leukocyte Antigen - DR isotype (HLADR) Biomarker Activity (AID 2283019); conditions: primary human endothelial cells (HUVEC); actives raise or lower the signal;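 as to outcome: ELISA of cell-surface HLA-DR on HUVEC 24 h after dosing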
In short: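 Endothelial cells from human umbilical vein are treated with test chemical; after 24 h, HLA-DR levels are measured by ELISA. Data are fitted in both directions using DMSO as the baseline.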

[2] = read-out: Interleukin-8 (IL8), CXCL8 (gene 3576); assay: BSK_3C_IL8: BioMAP Diversity Plus: 3C Assay for Interleukin-8 (IL8) Biomarker Activity (AID 2283020); conditions: primary human endothelial cells (HUVEC); actives raise or lower the signal
In short: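 Human vascular endothelial cells (umbilical vein) in the 3C system; IL-8 level detected by ELISA at 24 h post-dose, with DMSO as baseline.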

[3] = read-out: Monokine induced gamma interferon (MIG), CXCL9 (gene 4283); assay: BSK_3C_MIG: BioMAP Diversity Plus: 3C Assay for Monokine induced gamma interferon (MIG) Biomarker Activity (AID 2283021); conditions: primary human endothelial cells (HUVEC); actives raise or lower the signal
In short: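 After 24 h of treatment, human umbilical vein endothelial cultures (3C system) had their MIG biomarker level determined by ELISA, with DMSO serving as negative control.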

[4] = BSK_3C_SRB: Viability Assessment in the BioMAP Diversity Plus: 3C Assay (AID 2283023); conditions: primary human endothelial cells (HUVEC);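 also: cells read 24 h after compound dosing; fitted both ways against DMSO so a hit may be signal rise or drop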
In short: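 Cells were dosed with chemical, cultured 24 h, fixed with 10% TCA, stained with 0.1% SRB and read at 560 nm. Human umbilical vein endothelium was used; DMSO served as negative control and baseline.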

[5] = read-out: Matrix Metallopeptidase 1 (MMP1), MMP1 (gene 4312); assay: BSK_BE3C_MMP1: BioMAP Diversity Plus: BE3C Assay for Matrix Metallopeptidase 1 (MMP1) Biomarker Activity (AID 2283024); conditions: primary human bronchial epithelial cells; actives raise or lower the signal
In short: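 Dose cells, wait 24 h, run MMP1 ELISA; cells are human bronchial epithelial primaries. Both increases and decreases relative to DMSO counted.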

[6] = BSK_3C_Vis: BioMAP Diversity Plus: 3C Assay for Morphology Visualization (AID 2283025); conditions: primary human endothelial cells (HUVEC);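 also: fitted both ways so gain or loss versus DMSO counts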;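 as to AC50: light microscopy image of cell morphology used as background control; cells imaged 24 h after dosing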
In short: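 Endothelial cells from human umbilical vein were treated with test chemicals for 24 h and inspected by light microscopy for changes in cell conformation.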

[7] = read-out: Pselectin, SELP (gene 6403); assay: BSK_4H_Pselectin: BioMAP Diversity Plus: 4H Assay for Pselectin Biomarker Activity (AID 2283026); conditions: primary human endothelial cells (HUVEC); actives raise or lower the signal
In short: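 Human vascular endothelium from umbilical vein; P-selectin measured by ELISA at 24 h post-dose, with cytotoxicity checked by sulforhodamine B total-protein staining in parallel cultures (0.1% SRB after 10% TCA fixation, read at 560 nm).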

[8] = BSK_4H_SRB: Viability Assessment in the BioMAP Diversity Plus: 4H Assay (AID 2283027); conditions: primary human endothelial cells (HUVEC);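 also: cells exposed to compound for 24 h before staining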
In short: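 Absorbance at 560 nm of SRB-stained total protein served as the viability read-out in confluent primary human umbilical vein endothelium 24 h after chemical treatment. Curves were fitted bidirectionally against DMSO as negative control.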

[9] = BSK_BE3C_SRB: Viability Assessment in the BioMAP Diversity Plus: BE3C Assay (AID 2283028); conditions: primary human bronchial epithelial cells
In short: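 Overt cytotoxicity was assessed as total protein in confluent human primary bronchial epithelial cultures 24 h after chemical addition, using 0.1% sulforhodamine B staining read at 560 nm.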

[10] = read-out: Thrombomodulin, THBD (gene 7056); assay: BSK_3C_Thrombomodulin: BioMAP Diversity Plus: 3C Assay for Thrombomodulin Biomarker Activity (AID 2283029); conditions: primary human endothelial cells (HUVEC); actives raise or lower the signal
In short: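 Thrombomodulin ELISA, human primary HUVEC, 24 h post-dose; data fitted in both directions relative to DMSO.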

[11] = read-out: Urokinase-type plasminogen activator receptor (uPAR), PLAUR (gene 5329); assay: BSK_4H_uPAR: BioMAP Diversity Plus: 4H Assay for Urokinase-type plasminogen activator receptor (uPAR) Biomarker Activity (AID 2283030); conditions: primary human endothelial cells (HUVEC); actives raise or lower the signal
In short: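 Chemicals are dosed onto human vascular endothelial primary cells (umbilical vein). After 24 h, uPAR is read by ELISA. Gain or loss of signal is fitted relative to DMSO.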

[12] = read-out: Vascular endothelial growth factor receptor 2 (Homo sapiens) (UniProt P35968); assay: BSK_4H_VEGFRII: BioMAP Diversity Plus: 4H Assay for Vascular endothelial growth factor receptor 2 (VEGFR2) Biomarker Activity (AID 2283031); conditions: primary human endothelial cells (HUVEC); actives raise or lower the signal;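 as to AC50: cell-surface VEGFR2 protein level quantified by ELISA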
In short: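 VEGFRII levels on human vascular endothelial primary cells were determined by ELISA at 24 hours post-dosing, with gain- or loss-of-signal fitted against DMSO controls.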

[13] = read-out: Human Leukocyte Antigen - DR isotype (HLADR), HLA-DRA (gene 3122); assay: BSK_BE3C_HLADR: BioMAP Diversity Plus: BE3C Assay for Human Leukocyte Antigen - DR isotype (HLADR) Biomarker Activity (AID 2283032); conditions: primary human bronchial epithelial cells; actives raise or lower the signal
In short: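 Signal came from an ELISA for HLA-DR in human bronchial epithelial primary cells harvested 24 h after treatment; gain- and loss-of-signal fitting used DMSO controls as reference.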

[14] = read-out: Vascular cell adhesion molecule 1 (VCAM1), VCAM1 (gene 7412); assay: BSK_4H_VCAM1: BioMAP Diversity Plus: 4H Assay for Vascular cell adhesion molecule 1 (VCAM1) Biomarker Activity (AID 2283033); conditions: primary human endothelial cells (HUVEC); actives raise or lower the signal;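 as to outcome: cell-surface VCAM-1 protein measured by ELISA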
In short: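 Endpoint derived from bidirectional fitting against DMSO controls of VCAM-1 ELISA signal in umbilical vein endothelial cells sampled at 24 h following treatment.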

[15] = read-out: Interferon-gamma inducible Protein 10 (IP10), CXCL10 (gene 3627); assay: BSK_BE3C_IP10: BioMAP Diversity Plus: BE3C Assay for Interferon-gamma inducible Protein 10 (IP10) Biomarker Activity (AID 2283034); conditions: primary human bronchial epithelial cells; actives raise or lower the signal
In short: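 Using primary human bronchial epithelial cultures, the assay captures IP-10 by ELISA one day (24 h) after exposure. Parallel SRB staining of total protein flags overt cytotoxicity. Fits run bidirectionally relative to DMSO.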

[16] = read-out: Monokine induced gamma interferon (MIG), CXCL9 (gene 4283); assay: BSK_BE3C_MIG: BioMAP Diversity Plus: BE3C Assay for Monokine induced gamma interferon (MIG) Biomarker Activity (AID 2283035); conditions: primary human bronchial epithelial cells; actives raise or lower the signal;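 also: MIG protein measured by ELISA in BE3C cultures after 24 h of dosing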
In short: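 MIG level was determined by ELISA after 24 h chemical treatment of primary human bronchial epithelial cells. Values were fitted bidirectionally with DMSO as the negative control and activity baseline.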

[17] = read-out: Transforming growth factor beta 1 (TGFb1), TGFB1 (gene 7040); assay: BSK_BE3C_TGFb1: BioMAP Diversity Plus: BE3C Assay for Transforming growth factor beta 1 (TGFb1) Biomarker Activity (AID 2283036;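 as to outcome: TGF-b1 protein level measured by ELISA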); conditions: primary human bronchial epithelial cells; actives raise or lower the signal
In short: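 In this human primary bronchial epithelial system, an ELISA quantified TGF-b1 one day after dosing. Endpoint changes in either direction were fitted relative to DMSO.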

[18] = read-out: Plasminogen activator inhibitor-1 (PAI1), SERPINE1 (gene 5054); assay: BSK_BE3C_PAI1: BioMAP Diversity Plus: BE3C Assay for Plasminogen activator inhibitor-1 (PAI1) Biomarker Activity (AID 2283037); conditions: primary human bronchial epithelial cells; actives raise or lower the signal
In short: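 PAI-1 biomarker levels in treated human bronchial epithelial cells are determined by ELISA at 24 h. Both increases and decreases relative to DMSO are fitted.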

[19] = read-out: urokinase plasminogen activator (uPA), PLAU (gene 5328); assay: BSK_BE3C_uPA: BioMAP Diversity Plus: BE3C Assay for urokinase plasminogen activator (uPA) Biomarker Activity (AID 2283038); conditions: primary human bronchial epithelial cells; actives raise or lower the signal;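 also: uPA protein level quantified by ELISA in cell cultures; uPA read one day after compound addition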
In short: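 Measured by ELISA: uPA from human primary bronchial epithelial cells 24 h after chemical treatment. Values derive from bidirectional curve fitting with DMSO serving as negative control. Total protein by SRB staining in parallel wells flagged overt cytotoxicity.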

[20] = target: human Vitamin D Receptor (VDR), VDR (gene 7421) (UniProt P11473); assay: ATG_VDR_TRANS: Attagene TRANS-FACTORIAL HepG2 Assay for human Vitamin D Receptor (VDR) (AID 2283022; active = hit-call score of the fitted dose curve at least 0.9, where 1 is the maximum)
human Vitamin D Receptor (VDR), VDR (gene 7421), sequence (P11473 whole entry, looked up, the tested form may be a part): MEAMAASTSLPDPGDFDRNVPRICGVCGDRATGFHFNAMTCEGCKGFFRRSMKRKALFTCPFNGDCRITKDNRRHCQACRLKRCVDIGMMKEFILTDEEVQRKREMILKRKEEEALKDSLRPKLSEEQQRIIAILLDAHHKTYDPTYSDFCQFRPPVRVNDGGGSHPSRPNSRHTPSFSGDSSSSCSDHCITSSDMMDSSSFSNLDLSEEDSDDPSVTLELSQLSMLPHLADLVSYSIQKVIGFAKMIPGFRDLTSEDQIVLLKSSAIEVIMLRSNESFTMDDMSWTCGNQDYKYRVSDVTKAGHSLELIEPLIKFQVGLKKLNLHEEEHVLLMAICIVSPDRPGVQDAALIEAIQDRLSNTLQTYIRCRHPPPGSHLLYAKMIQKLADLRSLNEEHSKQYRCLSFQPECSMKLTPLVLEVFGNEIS
In short: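 Fluorescence of labelled reporter cDNA fragments, resolved by capillary electrophoresis, gives mRNA induction after 24 h treatment of HepG2 cells carrying transfected Gal4-fusion reporter units. Activity is fitted in the positive direction with DMSO as baseline.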

## Cn1sc(Cl)cc1=O
[1]
  AC50: 29.9 µM (active)
[2]
  outcome: inactive
[3]
  outcome: inactive
[4]
  outcome: inactive
[5]
  outcome: inactive
[6]
  outcome: inactive
[7]
  AC50: 9.68 µM (active)
[8]
  outcome: inactive
[9]
  outcome: inactive
[10]
  outcome: inactive
[11]
  outcome: inactive
[12]
  outcome: inactive
[13]
  outcome: inactive
[14]
  AC50: 20 µM (active)
[15]
  outcome: inactive
[16]
  outcome: inactive
[17]
  outcome: inactive
[18]
  outcome: inactive
[19]
  outcome: inactive

## O=C(O)CCC(F)(C(F)(F)F)C(F)(F)F
[1]
  outcome: inactive
[2]
  outcome: inactive
[3]
  outcome: inactive
[4]
  outcome: inactive
[5]
  outcome: inactive
[7]
  outcome: inactive
[8]
  outcome: inactive
[9]
  outcome: inactive
[10]
  outcome: inactive
[11]
  outcome: inactive
[12]
  outcome: inactive
[13]
  outcome: inactive
[14]
  outcome: inactive
[15]
  outcome: inactive
[18]
  outcome: inactive
[19]
  outcome: inactive

## COC[C@H](C)N(C(=O)CCl)c1c(C)csc1C
[1]
  outcome: inactive
[2]
  outcome: inactive
[3]
  outcome: inactive
[4]
  outcome: inactive
[5]
  outcome: inactive
[6]
  outcome: inactive
[7]
  outcome: inactive
[8]
  outcome: inactive
[9]
  outcome: inactive
[10]
  outcome: inactive
[12]
  outcome: inactive
[13]
  outcome: inactive
[14]
  outcome: inactive
[15]
  outcome: inactive
[17]
  outcome: inactive
[18]
  outcome: inactive
[19]
  outcome: inactive

## ClC1=C(Cl)[C@]2(Cl)[C@H]3[C@H]([C@H]4C=C[C@H]3C4)[C@@]1(Cl)C2(Cl)Cl
[1]
  AC50: 8.54 µM (active)
[2]
  outcome: inactive
[3]
  outcome: inactive
[20]
  outcome: inactive
[4]
  AC50: 7.55 µM (active)
[5]
  outcome: inactive
[6]
  AC50: 13.6 µM (active)
[7]
  AC50: 7.17 µM (active)
[8]
  outcome: inactive
[9]
  outcome: inactive
[10]
  outcome: inactive
[12]
  AC50: 2.01 µM (active)
[13]
  AC50: 13.1 µM (active)
[14]
  AC50: 7.9 µM (active)
[16]
  outcome: inactive
[17]
  AC50: 3.12 µM (active)
[18]
  AC50: 3.97 µM (active)
[19]
  outcome: inactive

## COc1cc(OC)nc(NC(=O)NS(=O)(=O)c2ncccc2C(=O)N(C)C)n1
[1]
  outcome: inactive
[2]
  outcome: inactive
[3]
  outcome: inactive
[4]
  outcome: inactive
[5]
  outcome: inactive
[6]
  outcome: inactive
[7]
  outcome: inactive
[8]
  outcome: inactive
[9]
  outcome: inactive
[10]
  outcome: inactive
[12]
  outcome: inactive
[13]
  outcome: inactive
[14]
  outcome: inactive
[15]
  outcome: inactive
[16]
  outcome: inactive
[17]
  outcome: inactive
[18]
  outcome: inactive
[19]
  outcome: inactive

## CN(CCCC(=O)c1cccnc1)N=O
[20]
  outcome: inactive

## N#CN=C(N)N
[20]
  outcome: inactive

Source: PubChem BioAssay (EPA / NIEHS)
